From PubChem
FUS yeast rescue: suppressors of FUS proteinopathy in yeast | 390,000 compounds, 0.24% hits | Potency, µM (highest dose often 76.6 µM), hits mostly activators | S. cerevisiae FUS-expressing, growth rescue, OD600, 24 h;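 also: plate controls were DMSO vehicle for no effect and reference control for full effect; nearly all actives have a fitted effect of over 55% in size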
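Compound concentration series was pinned onto galactose-induced FUS-expressing yeast seeded at OD 0.005. Plates sat 24hr at 30C; absorbance at 600 nm gave growth. DMSO served as background control.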
Mito fusion yeast: blocks mitochondrial division or promotes mitochondrial fusion. S. cerevisiae fusion-defective mutant growth rescue, CellTiterGlo 48 h. Potency, µM (series often up to 46.1 µM), for inactives: top-dose growth rescue (activation), actives largely listed as activators. 320,000 compounds, 0.23% hits. AID 485298; also: % of control where 0% means no effect; nearly all actives have a fitted effect of over 45% in size
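Growth-rescue viability read-out: after 48 h at the non-permissive 37C in glycerol/ethanol YPEG, yeast mitochondrial fusion mutants are measured by CellTiterGlo luminescence; compounds (23 nl pinned per well) restoring growth score as division inhibitors or fusion activators.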
Abeta rescue: restores growth of yeast expressing A-beta42 peptide. yeast expressing A-beta42, growth rescue, OD600, 48 h; response scale: 0% DMSO, 100% iron-clioquinol control. Potency, µM (titrated, usually from 46.1 µM), most hits filed as activators. 410,000 compounds, 0.063% hits; also: nearly all actives have a fitted effect of over 55% in size
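Yeast growth medium received pinned compounds, then yeast cells expressing toxic A-beta were added; plates incubated at 30 C for 48 hr. Growth read as absorbance at 600 nm, normalized to DMSO and equimolar FeCl3 plus clioquinol controls.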
TDP-43 yeast inh: inhibitors of TDP-43 toxicity in yeast; TDP-43 expressing yeast growth rescue, BacTiter-Glo, 24 h; Potency, µM (titrated, usually from 46.1 µM), inactives show at the top dose growth rescue (activation), most hits filed as activators; 410,000 compounds, 1.8% hits; also: % of control where 0% means no effect; nearly all actives have a fitted effect of over 50% in size
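Galactose-induced TDP-43 yeast, OD600=0.02, compound pinned; 24 hr, 30 deg C; BacTiter-Glo luminescence for growth. Inhibitors of TDP-43 toxicity read as activators.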
aSyn yeast inh: inhibitors of alpha-synuclein toxicity in yeast; AID 652106; 370,000 compounds, 0.14% hits; Potency, µM (doses to about 46.1 µM), inactives show top-dose growth rescue (activation), hits mostly activators; Yeast expressing alpha-synuclein, growth rescue, BacTiter-Glo, 24 h; also: % of control where 0% means no effect; nearly all actives have a fitted effect of over 65% in size
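Readout is rescue of growth in alpha-synuclein-expressing yeast, so inhibitors of toxicity appear as activators. Growth after 24 hr at 30 deg C in galactose medium is quantified by luminescence.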
An asterisk follows results filed as active; i = inactive; ? = inconclusive; . = no result shown; [ ] = another dose, or the depositor's remark. Hits are enriched below; roughly 2.2% of the tested compounds scored in any of these assays. Calls follow the shape of the dose curve; as a rule, active = well fitted curve in the direction sought with a large enough effect; inconclusive = small, poorly fitted or top-dose-only effect, or another doubt; inactive = no such curve, though single readings can be large; an effect the other way counts as inactive or inconclusive. Potency is read from the fitted curve at half-maximal effect.

SMILES	FUS yeast rescue	Mito fusion yeast	Abeta rescue	TDP-43 yeast inh	aSyn yeast inh
O=C(Nc1ccc2c(c1)CCC2)c1cccc(S(=O)(=O)N2CCN(c3ccccc3)CC2)c1	14µM*	10%	i	12%	13%
O=C(N[C@@H]1CC[C@@H](CCn2cc(-c3ccccc3)nn2)O[C@@H]1CO)c1cnccn1	i	.	i	18%	0%
CCCCn1c(-c2cccs2)nc2nc3ccccc3nc21	i	1%	i	13µM*	5%
Cn1nc(-c2ccccc2F)c2cc(C(=O)N3CCN(c4ccc(F)cc4)CC3)sc21	?	.	i	?	.
COC(=O)c1ccccc1NC(=O)CSc1nnc(Cc2ccc(Cl)cc2)o1	i	26%	i	25µM*	6%
CC(=O)Oc1ccc(Cn2c(C)c(C(=O)N(C)Cc3ccc(F)cc3)sc2=O)cc1	i	.	i	0%	7%
O=C(ON=C1CCN(S(=O)(=O)c2ccccc2)CC1)c1cccc(Cl)c1	i	11%	i	?	2%
NC(=O)[C@H](Cc1cc2ccccc2s1)NC(=O)[C@@H]1CC2(CC(c3cccc(NC(=O)[C@@H]4CCC(=O)N4)c3)=NO2)CN1C(=O)/C=C/c1c(F)cccc1Cl (stereo partly drawn)	?	1%	i	10%	-8%
O=C(CNc1cccc2ccccc12)N/N=C/c1ccc([N+](=O)[O-])o1	i	19%	i	20µM*	19%
Cn1c(N)c(C(=O)COC(=O)C2CCC(C(C)(C)C)CC2)c(=O)n(C)c1=O (stereo not drawn)	i	1%	i[9.22 µM]	35µM*	3%
COc1ccc(S[C@]2(C(=O)N3CCOCC3)CC(=O)N(C(=O)/C=C/c3ccccc3)[C@@H]2c2ccc(OC)cc2)cc1	i	.	.	.	.
O=C1OCCC1Sc1nc2cc(Cl)ccc2n1Cc1ccccc1 (stereo not drawn)	i	-12%	i	35µM*	1%
CC1=C(C(=O)Nc2cc(C)ccc2C)C2(CCCCCC2)OC1=O	i	.	i	22%	.
Fc1ccc(CNC(=S)Nc2ccccc2F)cc1	i	-13%	?	?	-1%
COCCCNC(=S)N1CCN(c2nc(-c3ccc(Cl)cc3)cs2)CC1	i	.	?	13µM*	-18%
Cn1cc(C(=O)c2cccc(Cl)c2Cl)cc1C(=O)O	i	1%	i	0%	-2%
Cc1csc(NC(=O)CSc2nc3ccccc3s2)n1	i	2%	i	25µM*	12%
CCOC(=O)c1sc(NCCNc2nc(C)c(C(=O)OCC)s2)nc1C	i	2%	i	-25%	7%
CN(C)C(=O)c1cccc(-c2cccc(-c3nc(C(=O)NCc4ccccc4)cc4c3[C@@H](CCO)N(S(=O)C(C)(C)C)C4)c2)c1 (stereo partly drawn)	35µM*	.	i	18%	4%
CCOc1ccc(C2=C(C(=O)CC)Sc3nncn3N2C(=O)CC)cc1	i	.	i	20µM*	.
CNC(=S)N/N=C1\CC(c2ccccc2)Oc2ccccc21 (stereo not drawn)	i	14%	i	22µM*	-1%
CCC(=O)c1ccc(OCc2ccc(C(=O)OC)cc2)c(OC)c1	i	1%	i	20%	-12%
CCOc1ccc(/C=C/c2ccc3ccccc3n2)cc1OCC	.	.	.	.	11%
COc1cc(C#N)ccc1OCC(=O)Nc1ccc(C)c(S(=O)(=O)N2CCOCC2)c1	i	8%	i	9%	1%
Cc1cccc(NC(=S)NC(=O)C2CC2)c1	.	-7%	.	.	.
SMILES	FUS yeast rescue	Mito fusion yeast	Abeta rescue	TDP-43 yeast inh	aSyn yeast inh
c1csc(-c2nn3c(C4CCCCC4)nnc3s2)c1	i	.	i	?	4%
COc1ccc(-c2csc(NC(=O)CSCc3c(C)noc3C)n2)c(OC)c1	i	11%	i	16µM*	6%
CCNS(=O)(=O)c1ccc(C(=O)OCC(=O)N2CCCc3ccccc32)cc1	i	-4%	i	9%	3%
CC(C)CCn1c(N2CCc3ccccc3C2)nc2c1c(=O)[nH]c(=O)n2C	i	-5%	i	?	2%
COc1cc(-c2cc(=O)c3c(O)c(OC)c(OC)c(OC)c3o2)cc(OC)c1OC	i	5%	i	6%	25µM*
CC1(C)OC(=O)C2(Cc3ccc(Br)cc3N3CCCCC32)C(=O)O1 (stereo not drawn)	.	.	.	.	9%
O=C(CCl)N1c2ccccc2Sc2ccc3ccccc3c21	i	.	i	5µM*	18%
c1ccc2c(c1)N=C(N1CCN(Cc3ccc4c(c3)OCO4)CC1)c1ccccc1S2	i	.	.	.	.
Oc1ccc(/C=N/Nc2ncc(Br)cn2)c(O)c1	i	2%	i	10%	18µM*
O=C(c1ccco1)N(Cc1ccc([N+](=O)[O-])cc1)c1ccc(Cl)cc1	i	10%	i	22µM*	10%
CC(C)(C)OC(=O)C[C@@H]1C/C=C\C[C@@H](CC(=O)NCCO)C(=O)NCCOC1=O	i	.	i	4%	-4%
CCOC(=O)C1=C(COC(=O)/C=C/c2cccc(Br)c2)NC(=O)NC1C (stereo not drawn)	i	5%	i	18%	2%
COc1ccccc1Cc1c(-c2ccc(OC)c(OC)c2)nc2c3ccccc3ccn12	?	.	i	11µM*	4%
COC(=O)[C@]12C[C@H](CC(=O)N3CCN(C(=O)C4CC4)CC3)C(=O)N(Cc3ccc(Cl)cc3Cl)C1=C[C@H](C1CCCC1)O[C@@H]2C	32µM*	.	.	.	.
COc1ccc2ncc(S(=O)(=O)c3ccccc3)c(N3CCC4(CC3)OCCO4)c2c1	i	-4%	i	18µM*	7%
CCc1cc(C(=O)N2CCN(S(=O)(=O)c3cc(C)ccc3C)CC2)sc1C	i	24%	i	2%	?
CCOC(=O)C1=C(c2ccccc2)NC(N)=NC1c1ccc(OCc2ccc(C(=O)OC)cc2)cc1 (stereo not drawn)	25µM*	-2%	i	-15%	-8%
O=c1[nH]c2c(-c3nc(-c4ccc(F)cc4)cs3)c(O)cn2c2ccc(Br)cc12	.	.	.	.	-2%
O=C(NC(=S)NNC(=O)c1cnccn1)c1ccc(Cl)cc1	i	7%	i	3.2µM*	5µM*
Cc1ccc(Cn2ccnc2SCC(=O)NCc2ccccc2Cl)cc1	i	.	i	11µM*	.
Cc1nc(Nc2c(Cl)cccc2Cl)sc1C(=O)Nc1ccccc1	i	18µM*	i	?	-1%
Nc1nn(-c2ccccc2)c(N)c1N=Nc1ccc2c(c1)OCO2	i	6%	i	18µM*	-15%
Cc1cccc(NC(=O)CNC(=O)c2ccccc2Cl)n1	i	4%	i	-2%	-3%
O=c1[nH][nH]c2c1[C@@H](c1ccc(F)cc1)O[C@H](C1CCCCC1)C2	i	.	i	14%	-2%
CC(C)(C)c1ccc(C(=O)NNc2cc(N3CCCCC3)nc(N3CCCCC3)n2)cc1	?	1%	i	-1%	-2%
O=C(Nc1ccc2c(c1)OCCO2)c1cnn(-c2ccccc2)n1	i	5%	i	18µM*	0%[1.84 µM]
Cc1cccc(-n2nc([N+](=O)[O-])c(=NC3CCN(Cc4ccccc4)CC3)n2O)c1	i	?	i	17%	0%
